In PubChem BioAssay (NCI) one finds growth data, which are given here for 13 compounds.

Among the test systems are NCI-H23 lung; HOP-62 NSCLC; NCI-H460 lung; HOP-92 NSCLC; NCI-H522 lung; A549/ATCC NSCLC; 786-0 renal; COLO 205 colon; NCI-H322M lung.
Common to all, as to experiment: NCI-60 one-dose screen, 48 h (100 = growth as untreated, 0 = no growth, -100 = all killed)
Common to all, as to settings: 10 µM unless noted

About 83,000 compounds went through this panel and 20% of them were active in at least one assay; those are over-represented in the sample as a whole.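 Method: cells in 96-well plates; compound added at one concentration; 48 h incubation; percent growth measured; values under 10 scored active.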 Unmarked numbers belong to inactive results. Calls of active or inactive are those of the source.

For `CNC12C3C4C1C1C2C3C41C(=O)N[C@H](C(=O)N(C)[C@H](C[C@@H](OC(C)=O)c1nc(C(=O)N[C@@H](Cc2ccccc2)C[C@H](C)C(=O)OC)cs1)C(C)C)C1CC1` (stereo not given in full), the growth with NCI-H23 lung is 7.82% (active); in the test on HOP-62 NSCLC, 22.1%; with NCI-H460 lung it was 14.8%; in the test with HOP-92 NSCLC, -15.3% (active); in the test with NCI-H522 lung, -27.4% (active); in the test on A549/ATCC NSCLC, 17.7%. For the same compound, the growth was 15.5% with 786-0 renal and -46.5% (active) in the test on COLO 205 colon.

With `COC(=O)[C@@H](C)C[C@H](Cc1cn(C)c2ccccc12)NC(=O)c1csc([C@@H](C[C@H](C(C)C)N(C)C(=O)[C@@H](NC(=O)[C@H]2CCCCN2C)C(C)C)OC(C)=O)n1`, the growth with NCI-H23 lung was 31.9%; in the test on NCI-H322M lung, 37.8%; in the test with HOP-62 NSCLC, 7.44% (active); in the test with NCI-H460 lung, 7.12% (active); in the test on HOP-92 NSCLC, 25.7%; in the test with NCI-H522 lung, -7.69% (active). Further, the growth in the test with A549/ATCC NSCLC is 15.3%; in the test with 786-0 renal it was 6.49% (active); in the test on COLO 205 colon, -58.9% (active).

Take `CN(CCCCN(C)CCOS(C)(=O)=O)CCOS(C)(=O)=O`: the growth in the test with NCI-H23 lung was 84%; with NCI-H322M lung, 105%; in the test with HOP-62 NSCLC, 84.7%; in the test on NCI-H460 lung it was 35.2%; in the test on HOP-92 NSCLC, 86.3%; in the test on NCI-H522 lung, 81.3%. Moreover, the results for the growth in the test on A549/ATCC NSCLC, in the test on 786-0 renal and in the test with COLO 205 colon were 78.9%, 100% and 74.2%, respectively.

As for `CC1(C)CN1P(=O)(N1CC1(C)C)N1CC1(C)C` (stereo not given), the growth in the test with NCI-H23 lung was 105%; in the test on NCI-H322M lung it was 111%; in the test with HOP-62 NSCLC it was 102%; with NCI-H460 lung, 112%; in the test with HOP-92 NSCLC, 103%; in the test on NCI-H522 lung, 104%. The growth is 91% with A549/ATCC NSCLC, 109% with 786-0 renal and 107% with COLO 205 colon.

As to `CN(C)CCCOc1ccc2c(c1)c(C(=O)C(=O)NCCO)cn2Cc1ccccc1`, the growth is 95.6% in the test on NCI-H23 lung; 105% in the test with NCI-H322M lung; 100% in the test with HOP-62 NSCLC; 105% with NCI-H460 lung; 92.1% in the test on HOP-92 NSCLC; 99% with NCI-H522 lung. The values for the growth in the test with A549/ATCC NSCLC, with 786-0 renal and with COLO 205 colon were 105%, 93.3% and 107%, respectively.

With `COC[C@@H]1C[C@@]2(C)[C@@H](CC[C@@H]3[C@@H]2CC[C@@]2(C)[C@H]3CC[C@]2(C)O)CC1=O`, the growth in the test on NCI-H23 lung is 108%; in the test on NCI-H322M lung, 105%; in the test with HOP-62 NSCLC it was 107%; with NCI-H460 lung, 101%; in the test with HOP-92 NSCLC, 100%; with NCI-H522 lung it was 73.6%. Moreover, the growth in the test with A549/ATCC NSCLC is 90.6%; with 786-0 renal, 94.9%; in the test with COLO 205 colon, 109%.

For `COc1cc(C=C2c3ccccc3C(=O)c3ccccc32)ccc1OCCCCOc1cc2c(cc1OC)C(=O)N1CCCC1C=N2` (stereo not given), the growth was -52.7% (active) with NCI-H23 lung; 13.3% in the test with NCI-H322M lung; -62.5% (active) in the test on HOP-62 NSCLC; -77% (active) in the test with NCI-H460 lung; -59.4% (active) in the test with HOP-92 NSCLC; -53.1% (active) with NCI-H522 lung. Further, the growth is -37.8% (active) in the test on A549/ATCC NSCLC, -100% (active) in the test with 786-0 renal and -93.9% (active) in the test on COLO 205 colon.

Turning to `CCn1cnc2c(Nc3cccc(Cl)c3)nc(N[C@@H]3CCCC[C@@H]3N)nc21`, the growth in the test with NCI-H23 lung was -21.5% (active); in the test on HOP-62 NSCLC, -11.1% (active); with NCI-H460 lung, 1.68% (active); in the test with HOP-92 NSCLC, -9.78% (active); with NCI-H522 lung, -32.4% (active); in the test with A549/ATCC NSCLC, -7.67% (active). Besides, the growth in the test on 786-0 renal was 1.83% (active); in the test with COLO 205 colon, -67.6% (active).

As for `Fc1ccc2c(c1)c(-c1nc(-c3c[nH]c4ncccc34)cs1)cn2CCN1CCOCC1`, the growth is 60% with NCI-H23 lung; 77.2% in the test on NCI-H322M lung; 39.3% in the test on HOP-62 NSCLC; 59.8% in the test on NCI-H460 lung; 18.8% in the test with HOP-92 NSCLC; 44.5% in the test on NCI-H522 lung. The growth with A549/ATCC NSCLC is 52.1%; in the test on 786-0 renal, 71.6%; in the test on COLO 205 colon, 38.4%.

Regarding `C[C@@H]1C[C@@]2(C)[C@@H](CC[C@@H]3[C@@H]2CC[C@]2(C)C(=O)CC[C@@H]32)CC1=O`, the growth was 104% in the test with NCI-H23 lung; 96.1% in the test with NCI-H322M lung; 78.9% with HOP-62 NSCLC; 108% in the test with NCI-H460 lung; 71.7% in the test on HOP-92 NSCLC; 91.9% in the test with NCI-H522 lung. The results for the growth in the test with A549/ATCC NSCLC, with 786-0 renal and in the test on COLO 205 colon were 82.7%, 93.2% and 99.5%, respectively.

As to `CCOC(=S)S[C@H]1C[C@@H]2[C@H](CC[C@]3(C)C(=O)CC[C@@H]23)[C@@]2(C)CCC(=O)C=C12`, the growth in the test on NCI-H23 lung is 101%; in the test with NCI-H322M lung it was 102%; with HOP-62 NSCLC, 112%; in the test with NCI-H460 lung it was 105%; in the test with HOP-92 NSCLC, 117%; with NCI-H522 lung, 95.6%. Besides, the growth with A549/ATCC NSCLC is 107%; in the test with 786-0 renal, 102%; with COLO 205 colon, 115%.

Turning to `COc1cc(/C=N/C2=C(C#N)C(c3ccco3)c3c(c4cc(C)ccc4oc3=O)O2)cc(OC)c1OC` (stereo not given), the growth in the test with NCI-H23 lung is 95.1%; in the test with NCI-H322M lung, 100%; with HOP-62 NSCLC it was 87.3%; in the test with NCI-H460 lung, 103%; in the test with HOP-92 NSCLC it was 59.4%; in the test with NCI-H522 lung it was 40.3%. Also, the growth is 99.5% in the test with A549/ATCC NSCLC, 92.5% in the test on 786-0 renal and 118% in the test on COLO 205 colon.

Take `CCC1CN1CCCCN1CC1CC` (stereo not given): the growth in the test with NCI-H23 lung was 104%; with NCI-H322M lung, 96.7%; in the test on HOP-62 NSCLC, 113%; in the test with NCI-H460 lung, 113%; with HOP-92 NSCLC, 116%; in the test with NCI-H522 lung, 95.6%. Also, the growth with A549/ATCC NSCLC was 104%; in the test on 786-0 renal it was 104%; in the test with COLO 205 colon, 112%.
